According to PubChem BioAssay AID1159580 (chemical genetic matrix, 2015):
“And” between values parts separate entries of the source, which are not always exact repeats. Equal entries are not always repeated. Among all 5,500 compounds or so, about 2,000 (36%) were called active. About 18% were inconclusive and are not listed. No stated cut-off is given here; in the data, active means normalized growth mostly below about 0.91 (no sharp cut-off); inconclusive means no clear call, values can overlap the other calls; inactive means mostly above about 0.92. The list shows a part of the results.

Assay: chemical genetic growth profiling, strain panel (AID 1159580);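 further: tested at 20 µM; growth read once vehicle control cultures reached saturation at 30 °C; 1 = growth at the plate median or of vehicle wells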
Details: S. cerevisiae deletion strains, growth OD

Measured: normalized growth

COC(=O)Nc1nc2ccc(Sc3ccccc3)cc2[nH]1
inactive: locus YAL013W, strain DEP1, stronger effect = lower value 1 | locus YAL021C, strain ccr4, stronger effect = lower value 1.01 | locus YAL026C, strain drs2, stronger effect = lower value 1 | locus YAL030W, strain snc1, stronger effect = lower value 0.986 | locus YBL061C, strain skt5, stronger effect = lower value 0.986 | locus YBR009C, strain hhf1, stronger effect = lower value 0.993 | locus YBR021W, strain FUR4, stronger effect = lower value 1.02 | locus YBR023C, strain chs3, stronger effect = lower value 0.989 | locus YBR171W, strain sec66, stronger effect = lower value 0.987 | locus YBR229C, strain ROT2, stronger effect = lower value 0.997 | locus YBR279W, strain paf1, stronger effect = lower value 0.985 | locus YCL011C, strain gbp2, stronger effect = lower value 0.991 | locus YCL016C, strain dcc1, stronger effect = lower value 1 | locus YCL061C, strain MRC1, stronger effect = lower value 1.01 | locus YCL069W, strain vba3, stronger effect = lower value 0.99 | locus YCR088W, strain abp1, stronger effect = lower value 0.996 | locus YDL005C, strain med2, stronger effect = lower value 0.987 | locus YDL035C, strain GPR1, stronger effect = lower value 0.98 | locus YDL040C, strain nat1, stronger effect = lower value 1.01 | locus YDL074C, strain BRE1, stronger effect = lower value 0.994 | locus YDL101C, strain DUN1, stronger effect = lower value 1.02 | locus YDL134C, strain PPH21, stronger effect = lower value 1.01 | locus YDL185W, strain tfp1, stronger effect = lower value 0.986 | locus YDL192W, strain arf1, stronger effect = lower value 1 | locus YDR001C, strain nth1, stronger effect = lower value 0.996 | locus YDR069C, strain doa4, stronger effect = lower value 0.984 | locus YDR101C, strain arx1, stronger effect = lower value 0.99 | locus YDR137W, strain rgp1, stronger effect = lower value 0.965 | locus YDR150W, strain NUM1, stronger effect = lower value 0.975 | locus YDR159W, strain sac3, stronger effect = lower value 0.99 | locus YDR162C, strain NBP2, stronger effect = lower value 1 | locus YDR195W, strain ref2 1.04 | locus YDR297W, strain sur2, stronger effect = lower value 0.97 | locus YDR318W, strain mcm21, stronger effect = lower value 1.01 | locus YDR335W, strain msn5, stronger effect = lower value 1 | locus YDR388W, stronger effect = lower value 1 | locus YDR392W, strain spt3, stronger effect = lower value 0.993 | locus YDR502C, strain sam2, stronger effect = lower value 0.98 | locus YEL037C, strain rad23, stronger effect = lower value 1 | locus YEL061C, strain CIN8 (second series), stronger effect = lower value 0.999 | locus YEL061C, strain CIN8, stronger effect = lower value 0.995 | locus YER015W, strain faa2, stronger effect = lower value 0.988 | locus YER016W, strain bim1, stronger effect = lower value 0.985 | locus YER110C, stronger effect = lower value 0.995 | locus YER111C, strain swi4, stronger effect = lower value 0.992 | locus YER155C, strain BEM2 (second series), stronger effect = lower value 0.978 | locus YER155C, strain BEM2, stronger effect = lower value 1 | locus YER167W, strain BCK2, stronger effect = lower value 0.991 | locus YFR010W, strain ubp6, stronger effect = lower value 0.995 | locus YGL078C, strain dbp3, stronger effect = lower value 0.99 | locus YGL086W, strain mad1, stronger effect = lower value 0.955 | locus YGL167C, strain pmr1, stronger effect = lower value 0.98 | locus YGL173C, strain kem1, stronger effect = lower value 0.991 | locus YGL227W, strain vid30, stronger effect = lower value 0.993 | locus YGL240W, strain doc1, stronger effect = lower value 0.987 | locus YGL248W, strain PDE1, stronger effect = lower value 1 | locus YGL253W, strain hxk2, stronger effect = lower value 1 | locus YGR135W, strain pre9, stronger effect = lower value 0.99 | locus YGR229C, strain SMI1, stronger effect = lower value 0.941 | locus YGR252W, strain gcn5, stronger effect = lower value 0.895 | locus YHR013C, strain ard1, stronger effect = lower value 0.969 | locus YHR027C, strain rpn1, stronger effect = lower value 0.998 | locus YHR030C, strain SLT2, stronger effect = lower value 0.995 and 0.963 | locus YHR079C, strain IRE1 (second series), stronger effect = lower value 1.01 | locus YHR079C, strain IRE1, stronger effect = lower value 0.964 | locus YHR094C, strain hxt1, stronger effect = lower value 1 | locus YHR129C, strain ARP1, stronger effect = lower value 1.01 | locus YHR142W, strain chs7, stronger effect = lower value 0.989 | locus YHR200W, strain rpn10, stronger effect = lower value 0.984 | locus YIL066C, strain RNR3, stronger effect = lower value 0.997 | locus YIL073C, strain SPO22, stronger effect = lower value 0.998 | locus YIL125W, strain kgd1, stronger effect = lower value 0.99 | locus YIR030C, strain dcg1, stronger effect = lower value 1 | locus YJL092W, strain hpr5, stronger effect = lower value 1 | locus YJL095W, strain BCK1 (second series), stronger effect = lower value 0.985 | locus YJL095W, strain BCK1, stronger effect = lower value 1.03 and 0.949 | locus YJL115W, strain asf1, stronger effect = lower value 1.01 | locus YJL129C, strain trk1, stronger effect = lower value 0.976 | locus YJL134W, strain LCB3, stronger effect = lower value 1 | locus YJL154C, strain vps35, stronger effect = lower value 0.993 | locus YJL164C, strain tpk1, stronger effect = lower value 1 | locus YJL166W, strain qcr8, stronger effect = lower value 0.972 | locus YJL168C, strain set2, stronger effect = lower value 1 | locus YJL187C, strain SWE1 (second series), stronger effect = lower value 1.01 | locus YJR043C, strain POL32, stronger effect = lower value 0.988 | locus YJR066W, strain TOR1, stronger effect = lower value 0.872
active: locus YBR231C, strain swc5, stronger effect = lower value 0.753 | locus YCL029C, strain bik1, stronger effect = lower value 0.826 | locus YDR334W, strain swr1, stronger effect = lower value 0.788 | locus YEL003W, strain gim4, stronger effect = lower value 0.206 | locus YGR078C, strain PAC10, stronger effect = lower value 0.0823
